Assay results taken from PubChem BioAssay AID1850 (Southern Research Specialized Biocontainment Screening …, 2009).
“And” between values parts separate entries of the source, which are not always exact repeats. Equal entries are not always repeated. The campaign covered roughly 310,000 compounds. About 1,000 (0.32%) were called active. How the calls were made is not given here. Only a sample is shown. Potency and affinity values are given separately.

Assay: PhoP regulon inhibitors, Salmonella typhi PhoP promoter GFP reporter, confirmatory (AID 1850);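 further: 0% = induced wells with vehicle and 100% = uninduced wells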
Settings: fluorescence, 4 h, at 50 µM, stronger effect = higher value

SMILES | inhibition
CCOc1ccc(-c2noc(CCC(=O)NC3CCCCC3)n2)cc1OC | -7.76% (inactive)
Fc1cccc(Nc2nc(Cl)nc(Cl)n2)c1 | -6.69% (inactive)
NNc1nc(Nc2ccccc2)nc(Nc2ccccc2)n1 | -2.45% (inactive)
COc1cc2nc(Nc3cccc(F)c3)nc(N)c2cc1OC | -16.8% (inactive)
COc1ccc(C)cc1Nc1nc(N)c2ccccc2n1 | 2.42% (inactive)
CC(=O)c1ccc(OCC(O)CN2CCN(c3ccc(F)cc3)CC2)cc1 (stereo unspecified) | 9.79% (inactive)
C[C@H]1CN=C(N(C)C)N1CCCC1CCCCC1 | -3.79% (inactive)
CCOC(=O)N1CCN(CCC(=O)Nc2ccc(Br)cc2)CC1 | -11.9% (inactive)
CCOC(=O)N1CCN(CCC(=O)c2ccc(OC)cc2)CC1 | 19.1% (inactive)
CCOC(=O)N1CCN(CCC(=O)Nc2cccc(Br)c2)CC1 | -10.1% (inactive) and 1.14% (inactive)
O=C(CCN1CCOCC1)c1ccc(Cl)cc1 | 5.47% (inactive)
CCOC(=O)n1cc(-c2cnc(CNC(=O)C(C)(c3ccccc3)c3ccccc3)o2)c2ccccc21 | -3.78% (inactive)
Cc1ccc(C(=O)NCC(=O)Nc2cccc(C(F)(F)F)c2)cc1 | 7% (inactive)
CCCN1CCN(CCCNC(=S)Nc2ccc3nc(N4CCN(CC)CC4)cc(C)c3c2)CC1 | 2.52% (inactive)
Cn1cc(P(=S)(N2CCOCC2)N2CCOCC2)cc1P(=S)(N1CCOCC1)N1CCOCC1 | -5.57% (inactive)
CN(C)S(=O)(=O)c1ccc(S(=O)(=O)N(CC(=O)Nc2ccccc2)CC2CCCO2)cc1 (stereo unspecified) | 9.84% (inactive)
CC1CCCN(C(=O)COC(=O)Cc2c(F)cccc2Cl)C1 (stereo unspecified) | 8.14% (inactive)
C[N+]1(C)CCC(=C2c3ccccc3CC(=O)c3sccc32)CC1 | -5.91% (inactive)
CN1CCC(=C2c3ccccc3CCc3sccc32)CC1 | 4.53% (inactive)
Clc1ccc2c(c1)CCc1cccnc1C2=C1CCNCC1 | 9.72% (inactive)
CN1CCC(=C2c3ccccc3CC(=O)c3sccc32)CC1 | -11.1% (inactive) and 6.89% (inactive) and 11.9% (inactive)
COc1ccccc1CNC(=O)c1ccc(N2CCOCC2)c([N+](=O)[O-])c1 | 3.84% (inactive)
O=C(O)c1ccccc1C(=O)Nc1ccc(Oc2ccc3ccccc3c2)cc1 | -5.98% (inactive)
O=S(=O)(Nc1ccc(-n2cnnn2)cc1)c1ccc(F)c(F)c1F | -6.29% (inactive)
Cc1cc(NCCN2CCOCC2)c2ccc3ccccc3c2n1 | 0.49% (inactive)
COc1ccc2nc(C)cc(NCCN3CCOCC3)c2c1 | 3.31% (inactive)
